Measured values from PubChem BioAssay (NCI).
The panel holds about 83,000 compounds, 20% with a hit somewhere; the sample as a whole holds those more often.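 Single-dose data. Exposure time 48 hours. Values below 10 considered active.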 Unmarked numbers belong to inactive results. Activity calls are given as the source filed them.

system: MDA-MB-231 breast; assay: NCI-60 one-dose screen, 48 h (100 = growth as untreated, 0 = no growth, -100 = all killed); details: 10 µM unless noted

Row | Structure (SMILES) | growth
1 | COc1ccc(C(=O)N2NC(=O)/C(=C/c3ccc(Br)cc3)N=C2c2ccccc2)cc1 | 83.3%
2 | N#Cc1c(-c2ccccc2)cc(-c2ccccc2)n(CC(=O)NO)c1=O | 42.8%
3 | COc1ccc(Nc2ncccc2C(=O)NCc2cn(Cc3cccc(Oc4ccccc4)c3)nn2)c(OC)c1 | 23.9%
4 | N/C(=N\S(=O)(=O)c1ccccc1)Nc1nc2ccccc2s1 | 92.3%
5 | O=S(=O)(NCCCNc1nccc(-n2ccc3cccnc32)n1)c1cccc(C(F)(F)F)c1 | 106%
6 | COc1cc(NC(N)=NCCC(C)(C)Oc2ccc(C(F)(F)F)cc2)ncc1C#N | -54.4% (active)
7 | COc1ccc2c(c1)[nH]c(=O)c1c3cc(OC)ccc3cn21 | 0.629% (active)
8 | FC(F)(F)c1cccc(-c2cn3c(ccc4ccccc43)n2)c1 | 79.2%
9 | COc1ccc(CN2CCc3c(Sc4ccccc4)nc(N)nc3C2=O)c(OC)c1 | 69%
10 | COc1ccc(Nc2ncccc2C(=O)NCc2cn(Cc3cccc(Oc4ccccc4)c3)nn2)cc1 | 52%
11 | CCN(CC)CCC(CNc1ccnc2cc(Cl)ccc12)c1ccc(Cl)cc1 (stereo not drawn) | -32.1% (active)
12 | Cc1ccc(S(=O)(=O)C2=C3C(=C(c4ccccc4)c4ccccc43)CN(S(=O)(=O)c3ccc(C)cc3)C2)cc1 | 48.8%
13 | O=C1C(Cl)=C(Nc2ccccn2)C(=O)c2ccccc21 | 62.1%
14 | COc1cc(/C=C/C(=O)N2CCN(C(=O)/C=C/c3cc(OC)c(OC)c(OC)c3)CC2)cc(OC)c1OC | 82.7%
15 | c1ccc(-c2nnc(-c3ccccn3)s2)nc1 | 95.1%
16 | Cc1c(C(=O)/C=C/c2csc3ccccc23)[n+](=O)c2ccccc2n1[O-] | 64.2%
17 | O=C(NCCNc1nccc(-n2ccc3cccnc32)n1)c1ccc(C(F)(F)F)cc1 | 97.7%
18 | C=C(C)[C@@H]1C[C@@H]2Cc3cc(Cl)ccc3N1O2 | 99.2%
19 | O=S(=O)(CC(O)(c1ccccc1)c1ccccc1)CC(O)(c1ccccc1)c1ccccc1 | 71.2%
20 | NC1=NC(SCc2ccccc2CCl)c2ncn(Cc3ccccc3CCl)c2N1 (stereo not drawn) | 47.5%
21 | C=C[C@@H]1C[C@@H]2Cc3c(C)cc(C)cc3N1O2 | 113%
22 | COc1cc(/C=N\NC(=O)CN2CCN(c3cc4c(cc3F)c(=O)c(C(=O)N/N=C/c3cc(OC)c(OC)c(OC)c3)cn4C3CC3)CC2)cc(OC)c1OC | -16.1% (active)
23 | Fc1ccc(-c2nc(-c3nc4ncccc4[nH]3)cc3c2[nH]c2ccccc23)cc1F | 53.9%
24 | COc1cc(-c2nc(-c3nc4ccc(Cl)cc4[nH]3)cc3c2[nH]c2ccccc23)cc(OC)c1OC | 4.62% (active)
25 | C=C(C)[C@@H]1C[C@@H]2Cc3ccc(Cl)c(C)c3N1O2 | 91.5%
26 | CCCCCCCCC(C)OC(=O)c1nn(C(C)=O)c2ccccc12 (stereo not drawn) | 99.7%
27 | COc1cc(/C(C#N)=C/c2ccc3c(c2OC)OCO3)cc2c1OCO2 | 29.7%
28 | CC12CCC3C4(C)COC(c5ccco5)OC4CCC3(C)C1CC(C1=CCOC1=O)O2 (stereo not drawn) | 90.2%
29 | C=C1CCC2C3(C)COC(c4ccc(N(C)C)cc4)OC3CCC2(C)C1C/C=C1/C(=O)OCC1O (stereo not drawn) | 85.4%

system: RXF 393 renal; assay: as above; details: 10 µM unless noted

Row | Structure (SMILES) | growth
30 | N#C/C(=C1C=C/C(=N/O)C(Cl)=C/1)c1ccc(Cl)cc1 | 81.9%
31 | c1coc(CNc2ccnc(Nc3ccc(OCCN4CCCCC4)cc3)n2)c1 | 71.3%
32 | C=C1CCC2C(C)(CO)C(O)CCC2(C)C1C/C=C1/C(=O)OCC1O/C=C/c1ccccc1 (stereo not drawn) | 81.2%
33 | C=C(C)[C@@H]1CC[C@]2(C(=O)N3CCNCC3)CC[C@]3(C)[C@H](CC[C@@H]4[C@@]5(C)C/C(=C/c6ccncc6)C(=O)C(C)(C)[C@@H]5CC[C@]43C)[C@@H]12 | 117%
34 | CCOC(=O)C1C(=O)C=C(c2ccc(OC)cc2)CC1c1sc(N(C)Cc2ccccc2)nc1Cl (stereo not drawn) | 93.9%
35 | COc1cc(/C=C/C(=O)/C=C/c2cc(OC)c3c(c2)OCO3)cc2c1OCO2 | 72.4%
36 | C[n+]1c(/C=C/c2c(O)ccc3ccccc23)ccc2ccccc21 | 37.9%
37 | CCN(CC)CCC(CNc1c2ccc(Cl)cc2nc2ccc(OC)cc12)c1ccccc1 (stereo not drawn) | -97.7% (active)
38 | C=C1CC2(OC1=O)C(=O)N(CCCN1C(=O)C3(CC(=C)C(=O)O3)c3ccccc31)c1ccccc12 (stereo not drawn) | -61.1% (active)
39 | CN(CCCCCl)P(=O)(OCc1ccc([N+](=O)[O-])o1)C(F)(F)C[C@H](NC(=O)CNC(=O)c1ccc(N=[N+]=[N-])cc1)C(=O)NCCc1ccc(O)cc1 (stereo partly drawn) | 47.6%
40 | COc1ccc(C(=O)N2NC(=O)/C(=C/c3ccc(Br)cc3)N=C2c2ccccc2)cc1 | 99.9%
41 | N#Cc1c(-c2ccccc2)cc(-c2ccccc2)n(CC(=O)NO)c1=O | 27.9%
42 | COc1ccc(Nc2ncccc2C(=O)NCc2cn(Cc3cccc(Oc4ccccc4)c3)nn2)c(OC)c1 | 6.03% (active)
43 | N/C(=N\S(=O)(=O)c1ccccc1)Nc1nc2ccccc2s1 | 99.4%
44 | O=S(=O)(NCCCNc1nccc(-n2ccc3cccnc32)n1)c1cccc(C(F)(F)F)c1 | 103%
45 | COc1cc(NC(N)=NCCC(C)(C)Oc2ccc(C(F)(F)F)cc2)ncc1C#N | -50.4% (active)
46 | COc1ccc2c(c1)[nH]c(=O)c1c3cc(OC)ccc3cn21 | -39.9% (active)
47 | FC(F)(F)c1cccc(-c2cn3c(ccc4ccccc43)n2)c1 | 115%
48 | COc1ccc(CN2CCc3c(Sc4ccccc4)nc(N)nc3C2=O)c(OC)c1 | 44.4%
49 | COc1ccc(Nc2ncccc2C(=O)NCc2cn(Cc3cccc(Oc4ccccc4)c3)nn2)cc1 | 46%

Row | Structure (SMILES) | growth
50 | CCN(CC)CCC(CNc1ccnc2cc(Cl)ccc12)c1ccc(Cl)cc1 (stereo not drawn) | -90.4% (active)
51 | Cc1ccc(S(=O)(=O)C2=C3C(=C(c4ccccc4)c4ccccc43)CN(S(=O)(=O)c3ccc(C)cc3)C2)cc1 | 47.1%
52 | O=C1C(Cl)=C(Nc2ccccn2)C(=O)c2ccccc21 | 95.3%
53 | COc1cc(/C=C/C(=O)N2CCN(C(=O)/C=C/c3cc(OC)c(OC)c(OC)c3)CC2)cc(OC)c1OC | 121%
54 | c1ccc(-c2nnc(-c3ccccn3)s2)nc1 | 109%
55 | Cc1c(C(=O)/C=C/c2csc3ccccc23)[n+](=O)c2ccccc2n1[O-] | 13.1%
56 | O=C(NCCNc1nccc(-n2ccc3cccnc32)n1)c1ccc(C(F)(F)F)cc1 | 110%
57 | C=C(C)[C@@H]1C[C@@H]2Cc3cc(Cl)ccc3N1O2 | 104%
58 | O=S(=O)(CC(O)(c1ccccc1)c1ccccc1)CC(O)(c1ccccc1)c1ccccc1 | 93.4%
59 | NC1=NC(SCc2ccccc2CCl)c2ncn(Cc3ccccc3CCl)c2N1 (stereo not drawn) | -4.55% (active)
60 | C=C[C@@H]1C[C@@H]2Cc3c(C)cc(C)cc3N1O2 | 98.3%
61 | COc1cc(/C=N\NC(=O)CN2CCN(c3cc4c(cc3F)c(=O)c(C(=O)N/N=C/c3cc(OC)c(OC)c(OC)c3)cn4C3CC3)CC2)cc(OC)c1OC | -3.67% (active)
62 | Fc1ccc(-c2nc(-c3nc4ncccc4[nH]3)cc3c2[nH]c2ccccc23)cc1F | 73.1%
63 | COc1cc(-c2nc(-c3nc4ccc(Cl)cc4[nH]3)cc3c2[nH]c2ccccc23)cc(OC)c1OC | 63.5%
64 | C=C(C)[C@@H]1C[C@@H]2Cc3ccc(Cl)c(C)c3N1O2 | 99.4%
65 | CCCCCCCCC(C)OC(=O)c1nn(C(C)=O)c2ccccc12 (stereo not drawn) | 105%
66 | COc1cc(/C(C#N)=C/c2ccc3c(c2OC)OCO3)cc2c1OCO2 | -14.3% (active)
67 | CC12CCC3C4(C)COC(c5ccco5)OC4CCC3(C)C1CC(C1=CCOC1=O)O2 (stereo not drawn) | 99.3%
68 | C=C1CCC2C3(C)COC(c4ccc(N(C)C)cc4)OC3CCC2(C)C1C/C=C1/C(=O)OCC1O (stereo not drawn) | 1.3% (active)
